The whole screen tested about 39,000 compounds, of which about 3,300 (8.5%) were called active. Many of the other results were omitted from the sample, so actives are more common in it than they were.

The subject of this experiment is HepG2. Nature of the experiment: cytotoxicity call (relative viability < 0.9). The note with it: 10 µM.
Take `Cc1cnc(CNC(=O)c2c(=O)c3ccc(N4CCCN(C)CC4)nc3n3c2sc2ccccc23)cn1`: the cytotoxicity call is “inactive”.
Next, `CC(C)NC(=O)N(C)C[C@H]1OCc2cn(nn2)CCCC(=O)N([C@@H](C)CO)C[C@@H]1C`: “inactive”; `Cc1cccc(C)c1Nc1nc2c(C)cc(C)c(C)c2s1`: “inactive”; `C[C@@H]1CN([C@H](C)CO)C(=O)c2cccc(NC(=O)NC3CCCCC3)c2O[C@H]1CN(C)Cc1ccc(Cl)c(Cl)c1`: “inactive”.
`C[C@@H]1CN([C@H](C)CO)S(=O)(=O)c2ccc(-c3cccc(C#N)c3)cc2O[C@H]1CN(C)C(=O)c1cccnc1`: the cytotoxicity call was “inactive”.
For the compound `COc1cccc(NC(=O)N(C)C[C@@H]2Oc3cc(C#Cc4ccncc4)ccc3S(=O)(=O)N([C@H](C)CO)C[C@H]2C)c1`, the cytotoxicity call is “active”.
Take `CN1CCN(C(=O)C[C@@H]2CC[C@@H]3[C@H](COC[C@@H](O)CN3C(=O)Nc3cc(Cl)cc(Cl)c3)O2)CC1`: the cytotoxicity call was “inactive”.
In the case of `C[C@@H]1CN([C@@H](C)CO)C(=O)c2cc(NC(=O)Cc3ccccc3)ccc2O[C@@H](C)CCCCO[C@@H]1CN(C)C(=O)NC1CCCCC1`, the cytotoxicity call was “inactive”.
With `C[C@@H]1CCCCO[C@H](CN(C)C(=O)Nc2ccc(F)cc2)[C@@H](C)CN([C@H](C)CO)C(=O)c2cc(NC(=O)NC3CCCCC3)ccc2O1` the entry was “inactive”.
Regarding `COc1cc(S(=O)(=O)NCCN2CCN(S(=O)(=O)c3cc(OC)c(Cl)cc3OC)CC2)c(OC)cc1Cl`, the cytotoxicity call is “inactive”.
Next, `NCc1ccc(S(=O)(=O)N2CCOCC2)cc1`: “inactive”; `COc1ccccc1CNC(=O)C[C@H]1C[C@@H]2c3cc(NC(=O)Nc4ccc(C(F)(F)F)cc4)ccc3O[C@@H]2[C@@H](CO)O1`: “inactive”; `CCOC(=O)C[C@H]1CCCNC1`: “inactive”.
On to `Cc1noc(C)c1NC(=O)N(C)C[C@@H]1Oc2ccc(NS(=O)(=O)c3c(C)noc3C)cc2C(=O)N([C@H](C)CO)C[C@@H]1C`, for which the cytotoxicity call was “inactive”.
With `C[C@@H]1CN([C@H](C)CO)S(=O)(=O)c2ccc(C#Cc3ccncc3)cc2O[C@H]1CN(C)C(=O)c1ccncc1`, the cytotoxicity call is “active”.
As to `C[C@@H]1CN([C@H](C)CO)C(=O)c2cc(NC(=O)Nc3cccc4ccccc34)ccc2O[C@@H](C)CCCCO[C@H]1CN(C)S(=O)(=O)c1ccccc1`, the cytotoxicity call was “inactive”.
Turning to `O=C(C[C@@H]1CC[C@H](NC(=O)CN2CCOCC2)[C@H](CO)O1)NCCc1ccccc1`, the cytotoxicity call was “inactive”.
With `O=C(C[C@@H]1C[C@@H]2c3cc(NC(=O)C4CCOCC4)ccc3O[C@@H]2[C@H](CO)O1)NCc1ccc2c(c1)OCO2`, the cytotoxicity call is “inactive”.
Next, `NC(=O)N/N=C/c1ccc([N+](=O)[O-])o1`: “inactive”.
On to `C[C@@H]1CN([C@@H](C)CO)C(=O)c2cc(NS(=O)(=O)c3ccc(F)cc3)ccc2O[C@@H](C)CCCCO[C@@H]1CN(C)C(=O)Nc1ccc(C(F)(F)F)cc1`, for which the cytotoxicity call is “active”.
In the case of `C[C@H]1CN([C@@H](C)CO)C(=O)c2cccc(NC(=O)C3CCCCC3)c2O[C@@H]1CN(C)Cc1ccc(Oc2ccccc2)cc1`, the cytotoxicity call was “inactive”.
For the compound `Cc1cc(C)c(NC(=O)[C@@H](N)Cc2ccccc2)c(Cl)c1`, the cytotoxicity call was “active”.
Next, `C[C@H](CO)N1C[C@H](C)[C@@H](CN(C)Cc2ccc(Oc3ccccc3)cc2)Oc2ncc(-c3ccncc3)cc2C1=O`: “inactive”; `C[C@H](CO)N1C[C@H](C)[C@H](CN(C)S(=O)(=O)c2ccc(Cl)cc2)OCCCC[C@H](C)Oc2ccc(NS(=O)(=O)c3ccc(F)cc3)cc2C1=O`: “active”.
Next, `C[C@@H]1CN([C@H](C)CO)S(=O)(=O)c2ccc(C#Cc3ccncc3)cc2O[C@H]1CN(C)C(=O)C1CCOCC1`: “active”; `C[C@H]1CCCCO[C@H](CN(C)S(=O)(=O)c2ccc(F)cc2)[C@@H](C)CN([C@@H](C)CO)C(=O)c2cc(NC(=O)NC3CCCCC3)ccc2O1`: “inactive”; `C[C@@H]1CN([C@H](C)CO)C(=O)c2cc(NS(=O)(=O)c3cccs3)ccc2O[C@@H](C)CCCCO[C@@H]1CN(C)C(=O)CCC(F)(F)F`: “inactive”.
Regarding `C[C@@H]1CCCCO[C@H](CN(C)Cc2ccc(C(F)(F)F)cc2)[C@H](C)CN([C@H](C)CO)C(=O)c2cc(NC(=O)C3CCCCC3)ccc2O1`, the cytotoxicity call was “inactive”.
Turning to `C[C@H](CO)N1C[C@H](C)[C@@H](CN(C)Cc2ccc3c(c2)OCO3)OCCCC[C@H](C)Oc2ccc(NC(=O)Cc3ccccc3)cc2C1=O`, the cytotoxicity call was “inactive”.
With `CNC[C@H]1OCCCC[C@H](C)Oc2ccc(NC(=O)Nc3ccc(C(F)(F)F)cc3)cc2C(=O)N([C@H](C)CO)C[C@@H]1C` the entry was “inactive”; with `CCCC[P+](CCCC)(CCCC)Cc1ccc(NC(=O)[C@H](Cc2ccc3ccccc3c2)N/C(=N/C2CCCCC2)NC2CCCCC2)cc1`, “inactive”; with `COCC(=O)N1C[C@H](C)[C@H](OC)CN(C)C(=O)c2ccc(NC(=O)c3ccc(OC)cc3)cc2OC[C@H]1C`, “inactive”.
Next, `N[C@@H](Cn1ccc(=O)c(O)c1)C(=O)O`: “inactive”; `COc1ccc2c(=O)cc(-c3ccccc3OC)oc2c1`: “inactive”; `C[C@@H]1CCCCO[C@H](CN(C)C(=O)c2ccccc2)[C@@H](C)CN([C@@H](C)CO)C(=O)c2cc(NC(=O)CCC(F)(F)F)ccc2O1`: “inactive”.
Next, `COc1cccc(C#Cc2cnc3c(c2)C(=O)N([C@H](C)CO)C[C@@H](C)[C@@H](CN(C)C(=O)C2CCOCC2)O3)c1`: “inactive”; `CC(C)CN1C(=O)[C@@]2(c3ccc([N+](=O)[O-])cc3)CC(=O)N(CC3C4CC5CC(C4)CC3C5)[C@@H]2c2ccc(CO)cc21` (stereo not given in full): “inactive”.
`C[C@@H]1CN([C@H](C)CO)C(=O)c2c(c3ccccc3n2C)-c2ccccc2CO[C@@H]1CN(C)C(=O)Nc1cccc(C(F)(F)F)c1`: the cytotoxicity call was “active”.
For the compound `COCCOC(=O)N1C(=O)[C@@]2(c3cc(C#CCC(C(=O)OC)C(=O)OC)ccc31)[C@H](C(=O)N1CCCCCCC1)[C@H]1C(=O)O[C@H](c3ccccc3)[C@H](c3ccccc3)N1[C@@H]2c1ccc(O)cc1`, the cytotoxicity call was “active”.
Next, `C[C@H]1CCCCO[C@@H](CN(C)C(=O)c2ccccc2)[C@@H](C)CN([C@@H](C)CO)C(=O)c2cc(NC(=O)NC3CCCCC3)ccc2O1`: “inactive”; `Cc1noc(C)c1S(=O)(=O)N(C)C[C@H]1Oc2ccc(NC(=O)NC(C)C)cc2CC(=O)N([C@@H](C)CO)C[C@@H]1C`: “inactive”.
Next, `CC(C)NC(=O)N(C)C[C@@H]1Oc2cc(C#Cc3ccc(F)cc3)ccc2S(=O)(=O)N([C@@H](C)CO)C[C@@H]1C`: “inactive”; `C[C@@H]1CN([C@H](C)CO)C(=O)Cc2cc(NC(=O)CCC(F)(F)F)ccc2O[C@@H]1CN(C)Cc1ccc(Cl)c(Cl)c1`: “inactive”.
